A selection: hits, their analogues and other compounds. The true share with any hit is near 4.1%.
hgDAF-12 ag = activates the H. glycines DAF-12 receptor ligand-binding domain; HEK293 GAL4-hgDAF12 UAS-luciferase reporter, agonist luminescence; normalized to butyrate control; activation, % at 6.8 µM; 370,000 tested, 1.8% active;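 active means activation above a cutoff set at the mean of all screened compounds plus 3 SD, cut at about 10% in these data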;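 further: 0% = DMSO wells and 100% = sodium butyrate wells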
hcDAF-12 act = H. contortus DAF-12 activation, primary screen | HEK293 hcDAF-12 lit1-tk-luc reporter, luminescence; 0% DMSO, 100% Δ7-dafachronic acid | activation, % at 6.8 µM | 370,000 tested, 1.4% active;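 active means activation above the mean of all tested compounds plus 3 SD, cut at about 5.5% in these data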;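 further: 100% = response to 3 µM Δ7-dafachronic acid high control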
DAX1 inh-1 = inhibits human nuclear receptor DAX1; AID 504766; inhibition, % at 6.75 µM; 340,000 tested, 0.99% active; HEK293 Gal4-DAX1 luciferase reporter, luminescence;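 active means inhibition above the mean over all tested compounds plus 3 SD, cut at about 4.2% in these data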;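 further: 0% = DAX1-transfected cells with DMSO and 100% = empty-vector control cells with DMSO; inhibition shows as a rise in luminescence from relieved DAX1 repression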
ssDAF-12 act = S. stercoralis DAF-12 activation, primary screen | HEK293 ssDAF-12/GRIP1 lit1-tk-luc reporter, luminescence; % of 3 µM dafachronic acid response | activation, % at 6.8 µM | 370,000 tested, 1% active | AID 652126;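 active means activation above the mean over all tested compounds plus 3 SD, cut at about 0.9% in these data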;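 further: 0% = DMSO-only wells and 100% = 3 µM delta7-dafachronic acid wells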
DAX1 inh-2 = DAX1 (NR0B1) inhibition, primary screen | 370,000 tested, 1.1% active | inhibition, % at 6.8 µM | HEK293T StAR-luciferase reporter, SF-1/DAX-1 repression relief;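 active means inhibition above the mean over all tested compounds plus 3 SD, cut at about 3.6% in these data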;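 further: 0% = DAX-1 cells with DMSO and 100% = cells lacking DAX-1 with DMSO; higher inhibition means more luminescence from relief of DAX-1 repression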
DAX1 inh confirm = NR0B1 (human) inhibition, confirmation; shares compounds with DAX1 inh-2; AID 652134; inhibition, % at 6.8 µM; HEK293T StAR-promoter luciferase reporter, SF-1/DAX-1 repression; 2,400 tested, 87% active;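 active means inhibition above the average of every tested compound plus 3 SD, cut at about 3.8% in these data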;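 further: 0% = DAX-1 cells with DMSO and 100% = no DAX-1 control cells with DMSO; active compounds raise luminescence by relieving repression of the StAR reporter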
SF1 mutant ctr = nonselective inhibitor or artifact in SF-1 mutant DAX1 counter-screen. shares compounds with DAX1 inh-2. HEK293 StAR-luciferase, SF-1 AF2 mutant, luminescence. inhibition, % at 6.8 µM. 2,400 tested, 78% active;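 active means inhibition above the mean of all tested compounds plus 3 SD, cut at about 3% in these data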;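 further: 0% = DAX-1 transfected cells with DMSO and 100% = cells without DAX-1 with DMSO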
LXRb hcDAF ctr = counter-screen for hcDAF-12 agonists: agonists of human LXR-beta; shares compounds with hcDAF-12 act; HEK293 Gal4-LXR tk-luc reporter, luminescence, 24 h; normalized: DMSO 0%, positive control 100%; activation, % at 6.8 µM; 3,400 tested, under 10 active; AID 743027;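 active means mean percent activation of the reporter above a cutoff set as the average over tested compounds plus their standard deviation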
Target sequence (P55055 whole entry, looked up, the tested form may be a part): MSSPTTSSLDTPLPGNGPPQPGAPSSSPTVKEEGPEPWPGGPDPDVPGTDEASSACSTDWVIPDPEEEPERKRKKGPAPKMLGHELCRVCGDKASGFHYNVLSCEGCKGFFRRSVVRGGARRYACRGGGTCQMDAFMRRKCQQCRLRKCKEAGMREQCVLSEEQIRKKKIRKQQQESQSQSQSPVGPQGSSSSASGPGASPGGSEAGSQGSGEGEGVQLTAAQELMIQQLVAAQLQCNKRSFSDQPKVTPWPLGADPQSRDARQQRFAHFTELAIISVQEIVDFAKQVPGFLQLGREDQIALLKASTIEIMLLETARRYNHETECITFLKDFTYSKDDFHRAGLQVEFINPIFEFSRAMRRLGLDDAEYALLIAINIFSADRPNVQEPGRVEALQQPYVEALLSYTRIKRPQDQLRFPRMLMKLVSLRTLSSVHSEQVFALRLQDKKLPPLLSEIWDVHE
hcDAF12 conf = confirmation of H. contortus DAF-12 agonists; activation, % at 6.8 µM; AID 743032; HEK293 hcDAF-12 lit1-tk-luc reporter, luminescence; % of Δ7-dafachronic acid response; shares compounds with hcDAF-12 act; 3,400 tested, 61% active;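 active means mean activation across triplicate tests above the threshold derived from the earlier primary screen, cut at about 5.5% in these data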;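 further: 0% = DMSO only wells and 100% = 3 µM Δ7-dafachronic acid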
hgDAF12 conf = hgDAF-12 agonism, confirmation assay; shares compounds with hgDAF-12 ag; HEK293 GAL4-hgDAF12 luciferase reporter, agonist mode; percent of butyrate response; activation, % at 6.8 µM; 3,300 tested, 80% active; AID 743050;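 active means mean activation over triplicate wells above the hit cutoff derived from the earlier primary screen, cut at about 11% in these data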;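 further: 0% = DMSO low control and 100% = 2 mM sodium butyrate high control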
LXRb DAF12 ctr = LXR-beta agonism as DAF-12 counter-screen; shares compounds with hgDAF-12 ag; HEK293 Gal4-LXR luciferase reporter, 24 h; activation, % at 6.8 µM; 3,300 tested, under 10 active; AID 743051;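 active means mean activation of the triplicate above a set limit carried over from the primary screen, none filed active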
Numbers without * were called inactive; nt = no result shown.

SMILES	hgDAF-12 ag	hcDAF-12 act	DAX1 inh-1	ssDAF-12 act	DAX1 inh-2	DAX1 inh confirm	SF1 mutant ctr	LXRb hcDAF ctr	hcDAF12 conf	hgDAF12 conf	LXRb DAF12 ctr
COC(=O)[C@H](C(C)C)N1Cc2nnn(Cc3ccccc3)c2C=CS1(=O)=O	1	-4	nt	-1	0	nt	nt	nt	nt	nt	nt
COC(=O)c1cn[nH]c1NC(=S)Nc1ccc(Cl)c(Cl)c1	6	3	2	-1	2	nt	nt	nt	nt	nt	nt
O=C(O)c1ccc(N/N=C/c2cc3c(cc2[N+](=O)[O-])OCO3)cc1	0	-3	-1	-1	-1	nt	nt	nt	nt	nt	nt
O=C1C(c2cc(=O)c3ccccc3[nH]2)=C(O)c2ccccc21	21*	10*	3	1.6*	4.6*	16*	8.0*	1	8.1*	18*	1
CC1CCN(C(=O)c2ccc3ccccc3c2)CC1	14*	1	0	-1	7.9*	6.8*	3.8*	nt	nt	15*	0
O=C(OCC(=O)N1CCN(c2ccccc2)CC1)c1cccc([N+](=O)[O-])c1	0	-1	-1	-1	0	nt	nt	nt	nt	nt	nt
Cc1cc(NS(=O)(=O)c2ccc(NC(=O)Cc3ccc(Cl)c(Cl)c3)cc2)on1	-1	0	nt	-1	0	nt	nt	nt	nt	nt	nt
CC(=O)CSc1nc2cc3c(cc2cc1C#N)OCCO3	27*	12*	0	0	7.9*	14*	4.9*	2	10*	19*	2
Cc1ccc(OCC(=O)N2CCc3ccccc32)cc1	22*	11*	3	1.6*	5.1*	15*	9.1*	1	5.7*	13*	1
COc1cccc(-c2cn3nc4c(nc3n2)CCCC4)c1	nt	nt	-1	nt	nt	nt	nt	nt	nt	nt	nt
N/C(=N\OC(=O)/C=C/c1ccccc1Cl)c1ccncc1	21*	6.8*	2	0	9.2*	11*	6.3*	1	4	16*	1
CCCN(CCC)CC(O)CN1C(=O)NC(C)(C)C1=O (stereo not given)	5	0	0	-1	0	nt	nt	nt	nt	nt	nt
CCC(C)(C)NC(=S)Nc1ccc(-c2nc3ccc(C)cc3s2)cc1	20*	9.1*	1	0.9*	8.4*	16*	7.6*	1	5.7*	19*	1
COc1cccc(C(=O)Nc2nnc(SCC(=O)NC3CC3)s2)c1	0	1	0	-1	0	nt	nt	nt	nt	nt	nt
O=C(Nc1ccccc1)c1ccc(-c2ccc(F)cc2)s1	13*	5	2	1.0*	7.1*	11*	7.0*	nt	nt	18*	1
Cc1ccc(-c2nc3ccc([N+](=O)[O-])cc3[nH]2)cc1	18*	7.1*	-2	0	9.2*	14*	6.7*	1	7.1*	18*	1
COc1ccccc1NC(C)=O	0	0	0	-2	-1	nt	nt	nt	nt	nt	nt
CC(=O)Nc1ccc(C(=O)COC(=O)C2CC2C)c(F)c1 (stereo not given)	18*	3	2	1.0*	11*	10*	4.6*	nt	nt	10	1
COc1cc(OC)c2c(=O)cc(-c3ccccc3)oc2c1	16*	3	4	-1	4.7*	4.7*	1	nt	nt	9	0
COc1ccc(-c2oc3ccc(-c4cc(OC)c(OC)c(OC)c4)cc3c2-c2ccc(OC)cc2)cc1	0	-2	nt	-1	0	nt	nt	nt	nt	nt	nt
